In the library only some 8.2% were active in any assay of this set; here they are far more common.
KB-V1 cytotox: KB-V1 MDR subline cytotoxicity | KB-V1 MDR cells viability, CellTiter-Glo, 72 h | Potency, µM (top dose mostly 46.1 µM), most hits filed as cytotoxic | actives 3.4% (n = 400,000); also: % is scaled to controls: 0 for no effect and ±100 for the full control effect; nearly all actives have a fitted effect of over 60% in size
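In this primary screen, KB-V1 cells overexpressing P-gp are incubated with library compounds (lowest to highest concentration) for 72 h at 37 degrees C before a luminescent ATP viability read.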
KB-3-1 cytotox: KB-3-1 parental cell cytotoxicity | KB-3-1 viability, CellTiter-Glo ATP luminescence, 72 h | Potency, µM (highest dose often 46.1 µM), usual class: cytotoxic | actives 1.4% (n = 400,000); also: % is scaled to controls: 0 for no effect and ±100 for the full control effect; nearly all actives have a fitted effect of over 60% in size
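Using CellTiter-Glo luminescence, growth of non-resistant KB-3-1 adenocarcinoma cells is assessed 72 h after pin-tool compound addition at 37 °C. Normalized responses across the concentration series yield fitted curves.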
MCF10A rerep: induces DNA re-replication in MCF 10a normal breast cells. actives 2.9% (n = 350,000). Potency, µM (top dose mostly 46.1 µM), without a hit: at the highest dose activity, positive = re-replication, actives largely listed as activators. MCF 10A DNA re-replication, Hoechst nuclear intensity, 48 h. AID 624296; also: % of control where 0% means no effect; nearly all actives have a fitted effect of over 50% in size
ELG1 repair inh: inhibitors of ELG1-dependent DNA repair in HEK293T cells. Potency, µM (titrated, usually from 46.1 µM), without a hit: at the top dose activity change, negative = inhibition, actives largely listed as inhibitors. HEK293T ELG1-luciferase reporter, luminescence, 16 h; DNA damage induced by 5-fluorouridine. actives 2.3% (n = 330,000). AID 504467; also: % is scaled to controls: 0 for no effect and ±100 for the full control effect; nearly all actives have a fitted effect of over 55% in size
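Cells (2,000 per well) received 5-fluorouridine plus test compound or DMSO and were incubated 16 hr at 37 °C, 5% CO2. Luciferase activity was read by luminescence 30 min after ONE-Glo addition; signal suppression marked inhibition of damage-induced ELG1 function.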
SW480 rerep: induces DNA re-replication in SW480 colon adenocarcinoma cells; AID 624297; Potency, µM (titrated, usually from 46.1 µM), for the others: top-dose re-replication activation, usual class: activators; actives 1.8% (n = 340,000); SW480 DNA re-replication, Hoechst DNA content imaging, 48 h; also: % of control where 0% means no effect; nearly all actives have a fitted effect of over 55% in size
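250 cells/well; 23 nL cpd via pin tool; 48 hr, 37 C, 5% CO2; Hoechst 40 min; imager read of total nuclear intensity, ex 405/em 500-530 nm.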
An asterisk follows results filed as active; i = inactive; ? = inconclusive; . = not tested or not shown; ! = not active in a repeat. Calls follow the shape of the dose curve; as a rule, active = well fitted curve in the direction sought with a large enough effect; inconclusive = small, poorly fitted or top-dose-only effect, or another doubt; inactive = no such curve, though single readings can be large; an effect the other way counts as inactive or inconclusive. Potency is read from the fitted curve at half-maximal effect.

SMILES | KB-V1 cytotox | KB-3-1 cytotox | MCF10A rerep | ELG1 repair inh | SW480 rerep
CC(Nc1nc(N2CCCCC2)nc2ccccc12)c1ccccc1 (centres undefined) | ? | 11µM* | ? | ? | 0%
Oc1c(CN2CCCCC2)cc(COCc2ccccc2)c2cccnc12 | ? | 5.2µM* | 16µM* | -7% | 3.2µM*
COc1ccc(C(C(=O)NC2CCCCC2)N(C(=O)CCl)c2cccc(Cl)c2)cc1 (centres undefined) | 16µM* | 18µM* | 21µM* | ? | ?
Cc1oc2ncn(C)c(=O)c2c1C(=O)NCCCN1CCCCC1C (centres undefined) | ? | i | . | . | .
COc1ccccc1-c1csc(C(C)(NC(C)=O)c2ccccc2)n1 (centres undefined) | i | i | . | . | .
O=C(CSc1ccc(-c2cccs2)nn1)Nc1ccccc1 | 12µM* | i | 16% | ? | -2%
Cc1ccc(Nc2nc(CSc3nnnn3-c3ccccc3)cs2)cc1 | 15µM* | ? | 8% | . | 3%
COc1ccccc1COCC(O)CN1CCN(S(=O)(=O)c2cccc(F)c2)CC1 (centres undefined) | i | i | 6% | 5% | 29%
C[C@@H]1CN([C@H](C)CO)S(=O)(=O)c2ccc(Br)cc2O[C@@H]1CN(C)C(=O)NC1CCCC1 | i | i | . | . | .
O=C(CCCN=C1NS(=O)(=O)c2ccccc21)OCC(=O)c1ccc(F)cc1 | ? | i | 0% | ? | -35%
Nc1ccc2c(c1)C(O)c1cccc(C(=O)O)c1-2 (centres undefined) | i | i | 0% | . | -1%
COc1ccc(-c2cc(C(=O)OCC(=O)c3c(N)n(C)c(=O)n(C)c3=O)c3ccccc3n2)cc1 | i | i | 9% | 9% | -26%
CC1CCN(S(=O)(=O)c2ccc3c(c2)oc(=O)n3CC(=O)NCc2ccc(F)cc2)CC1 | i | ? | . | . | .
Cc1ccc2nc(CN3CCN(S(=O)(=O)c4ccc(F)cc4)CC3)oc2c1 | i | i | . | . | .
Cc1ccc(S(=O)(=O)Nc2ccc3c(c2)OCCO3)cc1 | 23µM* | ? | 11% | -11% | -12%
CN1CCN(S(=O)(=O)c2cccc(C(=O)N(C)CC(=O)Nc3ccc(Cl)c(Cl)c3)c2)CC1 | i | i | ? | . | -5%
CCCOC(=O)N[C@@H]1C(=O)N2C(C(=O)OCCC)=C(C)CS[C@H]12 | ? | 16µM*! | 16% | -15% | 49%
CC1(C(=O)NCc2ccc(F)c(F)c2)Cc2c(-c3cccc(C(F)(F)F)c3)ccnc2O1 (centres undefined) | i | i | . | . | .
Cc1ccc(-c2cn(-c3ccc(SC(F)F)cc3)c3[n+]2CCC3)cc1 | i | 2.1µM* | 2% | ? | -7%
CCOC(=O)/C(C#N)=C/Nc1cc(C(=O)OCC)cc2c(OC)c(OC)ccc12 | i | i | 2.6µM* | 15% | 23µM*
CCCCC(C(=O)NCCC(C)C)N(CCCN1CCOCC1)C(=O)c1snc(C(N)=O)c1N (centres undefined) | 9.2µM* | i | 18% | 5% | -3%
Cc1cc(C(=O)CN2C(=O)C(=O)N(CCC3=CCCCC3)C2=O)c(C)n1C | 23µM* | i | 17% | ? | 1%
CC1(C)OC(=O)C(=Cc2ccc(-c3ccc(S(N)(=O)=O)cc3)o2)C(=O)O1 | i | i | 18µM* | ? | ?
CCn1nc(C(=O)NCC(c2cccs2)N2CCOCC2)c2ccccc2c1=O (centres undefined) | ? | ? | 19% | -2% | 2%
Cc1cccc(/C=C/C(=O)c2ccc(NC3=NCCCS3)cc2)c1 | ? | ? | ? | 14% | 9.2µM*
SMILES | KB-V1 cytotox | KB-3-1 cytotox | MCF10A rerep | ELG1 repair inh | SW480 rerep
O=C(c1cc2ccccc2oc1=O)N(Cc1ccco1)Cc1cccs1 | 5.2µM* | i | ? | -6% | 0%
Nc1nc(OCC2CCCCC2)c2[nH]cnc2n1 | ? | i | ? | ? | -19%
Cc1cc(C)n2nc(CNS(=O)(=O)c3ccccc3)nc2n1 | i | i | . | . | .
COc1ccc(-n2nc3c(N4CCC(C(=O)NCc5cccc(C)c5)CC4)nnc(C)c3c2C)cc1 | i | i | ? | 18µM* | -3%
Cc1cc2cc(CCNS(=O)(=O)c3ccc(Br)cc3)c(=O)[nH]c2cc1C | i | i | . | . | .
Cc1ccc(NC(=O)NCCc2c(C)nn(C)c2C)cc1Cl | i | i | . | . | .
COc1ccc(CCn2c(C)cc(C(=O)CCl)c2C)cc1OC | ? | ? | 6.5µM* | -16% | 5.8µM*
Cc1cc(NC(=O)CSCC(=O)N2CCN(c3cccc(C)c3C)CC2)no1 | i | i | 4% | -18% | -27%
O=C(CSc1ccccc1)Nc1nc2ccccc2[nH]1 | ? | 15µM* | ? | ? | ?
Cn1nnnc1Sc1ncnc2scc(-c3cc4ccccc4o3)c12 | ? | ? | ? | 21µM* | ?
O=S(=O)(Nc1cccc(S(=O)(=O)N2CCCC2)c1)c1cccs1 | i | i | 0% | ? | 0%
CCN(c1ccccc1)S(=O)(=O)c1cc(C(=O)OCC(=O)c2c(N)n(C)c(=O)n(C)c2=O)ccc1C | i | i | 6% | . | -5%
COC(=O)c1cccc(C(=O)Nc2ccc(C)cc2Br)n1 | 15µM* | i | 5% | ? | -11%
Brc1ccc(C2C=Cc3ccccc32)cc1 (centres undefined) | i | ? | . | . | .
O=C(COc1coc(CN2CCN(c3ccc(F)cc3)CC2)cc1=O)NC1CCCC1 | i | i | 2% | -11% | -5%
O=C(CCCN1C(=O)/C(=C/c2cccc(Br)c2)SC1=S)NCCCN1CCOCC1 | ? | ? | 23µM* | ? | -2%
COc1cccc(-c2nnc3sc(CN4CCCCC4)cn23)c1 | i | 2.6µM* | . | . | .
CC(C)(C)c1ccc(C(=O)Nc2ccc(-c3nc4ccccc4o3)c(O)c2)cc1 | i | ? | . | . | .
CCOc1ccccc1NC(=O)CCSc1nc2n[nH]c(C)c2c(=N)n1-c1ccccc1Cl | ? | i | 13µM* | 3.2µM* | ?
Cc1ccc(NC(=O)CNc2ccc(Cl)c(Cl)c2)cc1S(=O)(=O)N(C)C | 21µM* | ? | 13% | -19% | .
Cc1ccc2nc3c(cc(C(=O)NCC4CCCO4)c(=N)n3C(C)C)c(=O)n2c1 (centres undefined) | i | i | . | . | .
Cn1c(CCN2CCN(c3ccccn3)CC2)nc2cc(NC(=O)COc3ccc(Cl)cc3)ccc21 | ? | i | 3% | 9.2µM* | 7.3µM*
CCOC(=O)C1=C(C)OC(N)=C(C#N)C1c1cc(OC)c2c(c1)OCO2 (centres undefined) | i | ? | 2% | ? | -10%

Assay outcomes (PubChem)
